TEAD-YAP inh: TEAD-YAP interaction inhibition, primary screen, TEAD-YAP interaction inhibitor project, luminescence, HEK-TIYL cells | 640,000 tested, 1.4% active | AID 1259422, 2018 | TEAD-Gal4/YAP UAS-luciferase luminescence | inhibition, % at 9.12 µM; in the data active = inhibition above about 32%;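 also: 0% = median of test compound wells and 100% = reference inhibitor wells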
MITF inh: MITF inhibitors, primary screen, biochemical, AlphaScreen, human | Microphthalmia-associated transcription factor (Homo sapiens), O75030 | AlphaScreen MITF homodimerization, bead proximity signal | inhibition, % at 2.6 µM | 650,000 tested, 0.91% active | AID 1259374, 2018; in the data active = inhibition above about 50%;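 also: 0% = vehicle wells with protein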
FBW7 act: FBW7 E3 ligase activators, primary screen, biochemical, AlphaScreen, human; normalized activity (activation), % at 26.1 µM; F-box/WD repeat-containing protein 7 (Homo sapiens), Q969H0; 650,000 tested, 0.13% active; AID 1259310, 2017; AlphaScreen FBW7–phospho-cyclin E peptide binding, activator screen; in the data active = normalized activity above about 1.9%;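 also: purified mutant Fbw7 with reduced substrate affinity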
GPR151 activ: activators of human GPR151, primary screen, cell-based, PathHunter beta-arrestin, luminescence; PathHunter beta-arrestin GPR151 cells; activation, % at 11.2 µM; 650,000 tested, 1% active; AID 1508602, 2020; in the data active = activation above about 4.9%;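 also: 0% = median of compound wells and 100% = cells with positive control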
Target sequence (Q8TDV0 whole entry, looked up): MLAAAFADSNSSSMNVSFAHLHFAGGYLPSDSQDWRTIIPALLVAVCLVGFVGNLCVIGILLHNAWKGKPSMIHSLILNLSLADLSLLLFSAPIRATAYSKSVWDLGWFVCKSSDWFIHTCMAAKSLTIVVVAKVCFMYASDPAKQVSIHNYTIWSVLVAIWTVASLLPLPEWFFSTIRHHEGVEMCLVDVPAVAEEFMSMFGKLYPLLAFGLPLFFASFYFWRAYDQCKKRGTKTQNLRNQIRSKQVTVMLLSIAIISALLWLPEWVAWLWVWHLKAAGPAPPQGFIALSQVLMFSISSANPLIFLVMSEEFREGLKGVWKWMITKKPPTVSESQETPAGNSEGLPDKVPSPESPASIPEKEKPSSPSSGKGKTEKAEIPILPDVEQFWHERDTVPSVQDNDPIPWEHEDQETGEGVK
MITF inh conf: MITF inhibitors, retest of hits, confirmation, biochemical, AlphaScreen, triplicate; shares compounds with MITF inh; AlphaScreen MITF homodimerization, biotin/His-MITF beads; inhibition, % at 2.6 µM; 4,700 tested, 16% active; AID 1259372, 2018;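 active = inhibition above a cutoff derived from the DMSO control wells, cut at about 28% in these data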;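 also: 0% = MITF dimer wells with DMSO only; inhibitors lower the bead chemiluminescence by keeping MITF from dimerizing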
AlphaScreen DR: AlphaScreen optical interference compounds, dose response, counter-screen, biochemical, HTS. AID 1259373, 2018. IC50, µM. shares compounds with MITF inh. AlphaScreen optical interference counterscreen, cell-free. 480 tested, 6% active; call rule not given here
AlphaScreen intf2: AlphaScreen optical interference compounds, counter-screen for MITF inhibitor project, biochemical, triplicate | shares compounds with MITF inh | LysRS AlphaScreen counterscreen, signal interference | inhibition, % at 2.6 µM | 4,700 tested, 7.6% active | AID 1259376, 2018;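 active = inhibition above a cutoff derived from the DMSO control wells, cut at about 30% in these data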
Numbers without * were called inactive; x = no result shown; ! = not confirmed by another sample. The list is not random: actives were taken first. Their share in the collection is about 3.4%.

SMILES	TEAD-YAP inh	MITF inh	FBW7 act	GPR151 activ	MITF inh conf	AlphaScreen intf2	others
CCCCC(=O)NC(c1ccc(N(CC)CC)cc1)c1ccc2cccnc2c1O (stereo not drawn)	25	15	0	1	x	x
CC(=O)Nc1cccc(NC(=O)CSc2ccc(-c3ccccn3)nn2)c1	-8	84*	0	1	79*	100*
COc1ccc(-c2nc3c(c4c2C[C@H](c2ccccc2)OC4)CN(C(=O)C2CCCCC2)CC3)c(C)c1	x	-4	0	4	x	x
CC1(C)CC(NC(=O)c2ccc(Cl)c([N+](=O)[O-])c2)CC(C)(C)N1	-8	-3	0	0	x	x
O=C(C1CCC(Nc2nccc(-c3ccc4nc(C5CC5)[nH]c(=O)c4c3)n2)CC1)N1CCCC1 (stereo not drawn)	-17	59*!	2.6*!	0	63*	-10	AlphaScreen DR=>6.5
COc1cc(OC)cc(-c2ncc3ccccn23)c1	0	67*	-1	0	2	15
O=C(C1CCCN(Cc2ccccc2F)C1)N1CCCCC1 (stereo not drawn)	9	69*	0	-1	11	17
O=Cc1ccc(OCCCN2CCN(Cc3ccccc3)CC2)cc1	10	57*	0	0	6	10
CC(C)CC(=O)N1CCN(Cc2cccc(C(F)(F)F)c2)CC1	19	56*	0	0	-11	-8
O=C(CCc1nnc2n(Cc3ccc(F)cc3)c(=O)c3ccccc3n12)Nc1ccccc1	-3	4	0	-1	x	x
CCOC(=O)C(CC)/C(C)=N\NC(=O)c1ccccc1[N+](=O)[O-] (stereo not drawn)	2	9	1	0	x	x
COc1cccc(CN2CCN(S(=O)(=O)c3ccccc3[N+](=O)[O-])CC2)c1OC	-18	53*	0	1	23	21
C/C(=N\NC(=O)COc1ccc(Cl)cc1Cl)c1ccco1	9	-1	0	0	x	x
CCC(CC)CN1CCc2nnc(CNC(=O)C3CCC(=O)N3)n2CC1 (stereo not drawn)	0	78*	0	0	1	2
O=C(/C=C/c1ccc(-c2ccc(F)cc2)o1)c1ccco1	-64	58*	0	0	77*	40*
CC(=O)CC1=C(C(=O)O)N2C(=O)C(N)C2SC1 (stereo not drawn)	11	61*	0	0	30*	0	AlphaScreen DR=>6.5
O=[N+]([O-])c1ccc(CNC2CCCC2)cc1	-11	12	0	0	x	x
COc1cccc(C2CC(c3cccs3)=NN2C(=O)CSc2nnc(CNC(=O)c3ccccc3)n2-c2ccccc2)c1OC (stereo not drawn)	3	70*	1	0	-11	0
CC(C)c1ccc(C(C)C)c(SCCc2ccccn2)c1	8	53*	0	0	-3	11
O=C(NCc1ccc2c(c1)OCO2)C1CCN(Cc2nc3ccccc3[nH]2)CC1	-7	63*	0	0	7	10
CCCC(=O)Nc1nc2ccccc2s1	-39	13	0	-2	x	x
Nc1nc(SCC(=O)Nc2cc(C(F)(F)F)ccc2Cl)n[nH]1	12	3	0	2	x	x
COc1ccc(OC)c(/C=C/c2[nH]c(=O)[nH]c(=O)c2[N+](=O)[O-])c1	-1	3	0	2	x	x
COc1ccc(C2C(C(=O)Nc3ccc(C)cc3)=C(C)Nc3nnnn32)cc1 (stereo not drawn)	-5	-1	0	1	x	x
c1ccc(CCSc2nnnn2-c2ccccc2)cc1	-47	1	0	0	x	x
SMILES	TEAD-YAP inh	MITF inh	FBW7 act	GPR151 activ	MITF inh conf	AlphaScreen intf2	others
C=CCNCCOCCOc1cc(C)cc(C(C)C)c1	0	64*	0	2	11	19
COc1ccc(CN2CCN(C3CC4CCC3C4)CC2)cc1OC (stereo not drawn)	14	63*	0	0	-16	0
O=C(CC1Nc2ccccc2NC1=O)Nc1cccc(Cl)c1 (stereo not drawn)	4	65*	0	1	2	-11
CCCN1CCC(NCc2ccccc2C(F)(F)F)CC1	9	55*	0	0	-3	-2
COC(=O)C1=C(C(=O)OC)SC(=C2C(=S)C(C)(C)N(C(=O)COc3ccc(Cl)cc3)c3ccc(OC)cc32)S1	3	8	0	-2	x	x
Cc1cc(S(=O)(=O)N2CCN(c3ccccc3O)CC2)c(C)s1	0	22	0	1	x	x
CCn1c2c(c(=O)[nH]c1=O)C(c1ccc(C)cc1)C1=C(CC(C)(C)CC1=O)N2 (stereo not drawn)	1	0	0	2	x	x
CN(C)CCCOc1cccc(Oc2ccccc2)c1	1	62*	0	1	1	12
O=C(Nc1ccc(C(=O)Nc2ccc(C(=O)Nc3ccc(S(=O)(=O)O)c4cc(S(=O)(=O)O)cc(S(=O)(=O)O)c34)cc2)cc1)Nc1ccc(C(=O)Nc2ccc(C(=O)Nc3ccc(S(=O)(=O)O)c4cc(S(=O)(=O)O)cc(S(=O)(=O)O)c34)cc2)cc1	x	71*	0	1	67*	7	AlphaScreen DR=>6.5
Oc1ccc(CCNc2cc(-c3cccs3)ncn2)cc1	-18	59*	0	3	44*	4	AlphaScreen DR=>6.7
CC1CCN(Cc2nnnn2CCCC(=O)NCCc2cccc(Cl)c2)CC1	5	65*	0	1	0	13
CC(Sc1nc(-c2ccccc2)cc(C(F)(F)F)n1)C(N)=O (stereo not drawn)	13	54*	1	1	1	2
CCC(=O)c1ccccc1OCCCCn1cncn1	2	74*	0	0	9	20
CCOc1ccccc1CNc1nc2ccccc2n1CCN1CCOCC1	-2	5	0	0	x	x
O=C(C1CCNCC1)N1CCN(Cc2ccc3c(c2)OCO3)CC1	-6	56*	0	0	9	13
O=C(O)c1ccc(Nc2nc(N3CCCCC3)ccc2[N+](=O)[O-])cc1	-14	-4	0	1	x	x
Cc1ccc(C(=O)NC2CCCc3ccccc32)o1 (stereo not drawn)	11	10	0	0	x	x
COc1cc(OC)cc(C(=O)N2CCN(Cc3ccccc3Cl)CC2)c1	-12	60*	0	0	-2	2
COc1ccc(CCNc2cc(N3CCCC3)ccc2[N+](=O)[O-])cc1OC	-5	3	0	-1	x	x
Cc1ccc2nc(NC(=O)COc3ccc(Cl)cc3Cl)sc2c1	3	14	0	-1	x	x
CCOC(=O)C1CCN(C(=O)c2cc(S(=O)(=O)N3CCCC3)cn2C)CC1	8	8	0	0	x	x
COc1ccc(C(=O)Nc2ccc(NC(=O)CN3CCCC(C)C3)c(C)c2)cc1 (stereo not drawn)	-5	-7	0	1	x	x
C/C(=N\Nc1cc(-n2cc(C)cn2)ncn1)c1ccccc1	-10	4	0	0	x	x

Assay outcomes as filed in PubChem.
